Inconclusive results are not listed. Calls of active or inactive are those of the source. The call rests on the fitted dose curve; in most records, active means well fitted curve in the direction sought with a large enough effect; inconclusive means small, poorly fitted or top-dose-only effect, or another doubt; inactive means no such curve, though single readings can be large; an effect the other way counts as inactive or inconclusive.
Assays:
[1] = HPAF-II 24hr Apoptosis Induction qHTS against the NCATS CANVASS Library (AID 1347356)
Summary of the method: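 Using an 11-point qHTS format, HPAF-II cells in DMEM/10% FBS received compounds for 24 h; doxorubicin titration as control. Caspase-3/7 activity quantified by DEVD-luciferase luminescence.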

[2] = HEK293 18hr Apoptosis Induction qHTS against the NCATS CANVASS Library (AID 1347357); further: potency means the concentration at half of the fitted maximal effect
Summary of the method: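 Cells seeded at 500/well in DMEM + 10% FBS. Compounds pinned, 11 concentrations. 18 h, 37 degrees C/5% CO2. Caspase-Glo 3/7 added, 15 min RT dark, luminescence read.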

[3] = HPAF-II 12hr Apoptosis Induction qHTS against the NCATS CANVASS Library (AID 1347358)
Summary of the method: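 Twelve-hour compound exposure of HPAF-II cells in DMEM with 10% FBS, then luminescent Caspase-Glo 3/7 detection after 15 min at room temperature; doxorubicin control.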

[4] = HEK293 24hr Apoptosis Induction qHTS against the NCATS CANVASS Library (AID 1347359)
Summary of the method: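 HEK293 cells, 500 per well, exposed to an 11-point compound series for 24 hours at 37 degrees C. Caspase 3/7 activity read by Caspase-Glo luminescence (DEVD substrate) after 15 min at room temperature.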

[5] = HPAF-II 18hr Apoptosis Induction qHTS against the NCATS CANVASS Library (AID 1347360)
Summary of the method: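 Seed HPAF-II cells at 500/well in DMEM + 10% FBS, pin-transfer compounds, incubate 18 hours at 37 degrees C/5% CO2, add Caspase-Glo 3/7 reagent, wait 15 min, read luminescence.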

[6] = HEK293 12hr Apoptosis Induction qHTS against the NCATS CANVASS Library (AID 1347361)
Summary of the method: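 Cells are seeded, dosed with an 11-point compound series and incubated 12 hours. Caspase-3/7 activity is detected by luminescent DEVD-substrate reagent after 15 minutes at room temperature.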

[7] = test system: NAD(P)H diaphorase (Clostridium kluyveri); assay: Diaphorse counterscreen qHTS: Assay Interference Panel against the NCATS CANVASS Library (AID 1347362)
Summary of the method: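 Clostridium kluyveri diaphorase in PBS + 0.01% Tween-20 preincubated 15 min with compounds. Resazurin and NADH then added for 5 min at room temperature in the dark; resorufin fluorescence read (ex 525, em 598).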

[8] = biological target: Luciferin 4-monooxygenase (Photinus pyralis) (UniProt P08659); assay: Firefly luciferase counterscreen qHTS: Assay Interference Panel against the NCATS CANVASS Library (AID 1347363); further: series mostly up to about 57 µM
Chain of Luciferin 4-monooxygenase (Photinus pyralis) (P08659 whole entry, looked up): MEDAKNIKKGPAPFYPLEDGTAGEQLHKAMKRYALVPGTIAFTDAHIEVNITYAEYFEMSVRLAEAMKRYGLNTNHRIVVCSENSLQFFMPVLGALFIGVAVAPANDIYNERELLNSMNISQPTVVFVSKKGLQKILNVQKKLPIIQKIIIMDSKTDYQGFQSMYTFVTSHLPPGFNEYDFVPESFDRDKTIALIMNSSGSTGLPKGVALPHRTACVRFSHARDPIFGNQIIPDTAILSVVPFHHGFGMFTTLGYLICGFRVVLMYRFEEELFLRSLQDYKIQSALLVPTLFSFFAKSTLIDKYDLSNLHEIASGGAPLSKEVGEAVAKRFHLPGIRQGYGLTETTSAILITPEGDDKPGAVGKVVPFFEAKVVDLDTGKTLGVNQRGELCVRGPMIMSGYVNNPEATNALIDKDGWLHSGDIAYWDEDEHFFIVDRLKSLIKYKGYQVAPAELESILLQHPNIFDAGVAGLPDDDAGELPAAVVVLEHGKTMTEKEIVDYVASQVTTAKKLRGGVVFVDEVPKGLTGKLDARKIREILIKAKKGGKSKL
Summary of the method: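 Purified P. pyralis luciferase (0.04 ug/mL, 4x reagent) added to Tris-acetate buffer with 0.013 mM D-luciferin, 0.013 mM ATP and 13.3 mM Mg-acetate; compounds preincubated 15 min, then luminescence read after 5 min, RT.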

[9] = KB-3-1 Cancer Cell Toxicity qHTS against the NCATS CANVASS Library (AID 1347366); further: nearly all actives have a fitted effect of over 75% in size; further: potency means the concentration at half of the fitted maximal effect
Summary of the method: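 Luminescence from CellTiter-Glo (10 min, room temperature) measured KB-3-1 viability after 72 hr compound exposure at 37C. Cells were seeded at 500/well and tested in an 11-point series.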

[10] = G06 Cancer Cell Toxicity qHTS against the NCATS CANVASS Library (AID 1347368); further: nearly all actives have a fitted effect of over 60% in size; further: potency means the concentration at half of the fitted maximal effect
Summary of the method: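 Quantitative HTS in G06 cells (dog glioma): 72 hr treatment, 11 concentrations, then ATP-based luminescent viability readout; bortezomib 0.1 nM–4.6 uM final as reference.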

[11] = qHTS for ATAD5 Antagonist screened against the NCATS CANVASS Library (AID 1347370); further: nearly all actives have a fitted effect of over 65% in size; further: potency means the concentration at half of the fitted maximal effect
Summary of the method: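 HEK293T-ATAD5 luc reporter, 2000 cells/well; 5hr attach; cpd + 10 uM 5-FUrd; 16hr 37C, 5% CO2. Readouts: CellTiter-Fluor fluorescence (1hr), then Amplite luciferase luminescence (30min RT).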

[12] = J3T Cancer Cell Toxicity qHTS against the NCATS CANVASS Library (AID 1347371); further: potency means the concentration at half of the fitted maximal effect
Summary of the method: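 ATP-based cytotoxicity in canine J3T cells: 72 hr exposure at 37C, 11-point titration, CellTiterGlo luminescent detection.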

[13] = 10-beta competent E. coli microbial cell viability qHTS against the NCATS CANVASS Library (AID 1347376); further: series mostly up to about 46 µM
Summary of the method: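 Overnight 37C exposure of 10-beta E. coli (0.2 OD) to an 11-point concentration series; ATP-based luminescence after 20 min room-temperature reagent incubation; daunomycin as control.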

[14] = qHTS for H2AX Agonists against the NCATS CANVASS Library (AID 1347378);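 further: phospho-H2AX S139 level in CHO-K1 lysates by TR-FRET emission ratio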; further: potency means the concentration at half of the fitted maximal effect
Summary of the method: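 CHO-K1, 1000 cells/well, o/n 37C; cpd several conc, 3 hr 37C, 0.76% DMSO; lyse 30 min RT; cryptate anti-pH2AX(S139) + d2 anti-H2AX, 24 hr RT; HTRF 665/620.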

[15] = qHTS for Inflammasome Signaling Inhibitors: IL-1-beta AlphaLISA screen against the NCATS CANVASS Library (AID 1347379);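 further: human THP-1 cells primed with LPS then triggered with ATP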;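 on Potency: secreted IL-1B measured as AlphaLISA emission at 615 nm; potency means the concentration at half of the fitted maximal effect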
Summary of the method: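 THP-1, 1 hr compound pre-incubation, then LPS 250 ng/mL + ATP 1.25 mM (final); 16 hr total with compound; IL-1B AlphaLISA, ex 680/em 615 nm; 11-point qHTS, up to 57.5 uM final.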

[16] = Inflammasome Signaling qHTS Counterscreen: IL-1-beta AlphaLISA counterscreen against the NCATS CANVASS Library (AID 1347381);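 further: cell-free check with purified IL-1β in medium and no THP-1 cells; series mostly up to about 57 µM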
Summary of the method: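 Here, no cellular stimulation occurs; compounds in an 11-point series meet 4 pg purified IL-1-beta directly. Bead-based AlphaLISA detection follows (1 h acceptor/antibody, then 30 min donor, dark, room temperature), with excitation at 680 nm.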

[17] = Cytotoxicity qHTS for assessment of Hepg2 cells membrane integrity screened against the NCATS CANVASS Library (AID 1347387)
Summary of the method: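 Membrane damage in HepG2 monolayers was estimated from released LDH, measured with CytoTox-ONE (ex 560/em 590 nm), after 5 hr treatment across 0.59 nM - 46 uM final.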

[18] = qHTS for activators of dead-cell proteases activity screened against the NCATS CANVASS Library (AID 1347392);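 further: luminescence from protease leaking out of membrane-damaged cells cleaving impermeant substrate; rising signal means more cytotoxicity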
Summary of the method: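 HepG2, 2000 cells/well, 18 h attach; cpd 11-pt, 5 h 37C 5% CO2; CytoTox-Glo (AAF-aminoluciferin) 15 min RT; luminescence read.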

[19] = Redox Reaction Profiling qHTS: Assay Interference Panel against the NCATS CANVASS Library (AID 1347401); further: potency means the concentration at half of the fitted maximal effect
Summary of the method: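 Fluorescence read-out (525 nm excitation, 598 nm emission) at time zero and after 15 min in the dark tracked resorufin formation. Mix: 5 uM resazurin, 200 uM DTT, HEPES pH 7.3 buffer with NaCl.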

[20] = MCF7 Cancer Cell Toxicity qHTS against the NCATS CANVASS Library (AID 1347369); further: potency means the concentration at half of the fitted maximal effect
Summary of the method: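 Cells seeded at 500/well, then compound pinned. Plates incubated 72 hr at 37C, 5% CO2. CellTiterGlo added; luminescence read.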

Measured: Potency

C[C@]12CCC[C@](C)(C(=O)O)[C@@H]1CC[C@@]1(C)c3cocc3CC[C@H]21
not listed: [20]
inactive: all other assays above

C=C[C@](Cl)(CBr)CCC=C(C)C
not listed: [10] | [13] | [15]
inactive: all other assays above

O=C1CC2OCC=C3CN4C5CC3C2[C@@H]2N1c1ccccc1[C@]52C[C@@H]4C1=C[C@H]2C3CC4N(CC[C@@]45c4ccccc4N(C1=O)[C@@H]25)C/C3=C/CO (stereo partly drawn)
active: [10] 23.5 µM | [15] 24.3 µM
not listed: [9] | [11] | [12]
inactive: all other assays above

C/C1=C/[C@@H](C)[C@H](O)[C@@H](O)/C=C/CC/C=C/C(=O)O[C@@H]1[C@H](C)C(=O)CCCC1CC(=O)NC(=O)C1
not listed: [10]
inactive: all other assays above

C[C@@]12CCC[C@@](C)(C(=O)O)[C@H]1C[C@@H](O)[C@@]13C[C@@H](CC[C@@H]21)[C@](C)(O)C3
not listed: [13]
inactive: all other assays above

C/C(=C\[C@H](C)C(=O)CCCC1CC(=O)NC(=O)C1)[C@@H]1OC(=O)/C=C/CC/C=C/[C@H](O)[C@@H](O)[C@@H]1C
active: [9] 6.62 µM | [10] 0.372 µM | [11] 2.63 µM | [15] 6.11 µM | [19] 24.1 µM
not listed: [12] | [14] | [20]
inactive: all other assays above

Cc1cc(O)cc2c1C(=O)c1c(O)cc(O)cc1C2=O
inactive: all assays above

O=C(OC[C@H]1O[C@@H](OC(=O)c2cc(O)c(O)c(O)c2)[C@H](OC(=O)c2cc(O)c(O)c(O)c2)[C@@H](OC(=O)c2cc(O)c(O)c(O)c2)[C@@H]1OC(=O)c1cc(O)c(O)c(O)c1)c1cc(O)c(O)c(O)c1
active: [10] 23.5 µM | [19] 24.1 µM
not listed: [7] | [8] | [9] | [14]
inactive: all other assays above

C/C=C1/CN2C3CC1C1C=CC(=O)N4c5ccccc5[C@@]3(C[C@@H]2C2=C[C@H]3C5CC6N(CC[C@@]67c6ccccc6N(C2=O)[C@@H]37)C/C5=C/C)[C@H]14 (stereo partly drawn)
active: [2] 26.4 µM | [9] 10.5 µM | [10] 7.43 µM | [20] 16.5 µM | [11] 5.24 µM | [12] 20.9 µM | [14] 21.7 µM | [15] 12.2 µM
inactive: [7] | [8] | [13] | [16] | [17] | [18] | [19]

CC(=O)c1c(C)cc2c(c1O)C(=O)c1c(O)cc(O)cc1C2=O
inactive: all assays above

CC[C@H](O)CCCCC[C@@H]1NC(=O)[C@H]2CCCCN2C(=O)[C@H]([C@H](C)CC)NC(=O)[C@H](Cc2cn(OC)c3ccccc23)NC1=O
not listed: [3] | [10] | [11] | [12] | [14]
inactive: all other assays above

CC(C)=CCC/C(C)=C/Cc1cc([C@@H]2CC(=O)c3c(cc(O)c(CC=C(C)C)c3O)O2)ccc1O
not listed: [7]
inactive: all other assays above
